# tim10-1 inh = growth inhibitors of tim10-1 mutant yeast, primary screen, luminescence, uHTS; S. cerevisiae tim10-1 ts strain growth, BacTiter-Glo, 24 h; AID 463190, 2010; inhibition, % at 20 µM; hit rate 2.2% among 330,000;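 active = inhibition of at least 40%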;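 note: mutant grown at 25 °C; 0% = DMSO wells with yeast and 100% = wells holding no yeast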
# NLRP3 yeast inh = NALP3 inflammasome inhibitors in reconstituted yeast, primary screen, luminescence, uHTS; Yeast reconstituted NLRP3/ASC/caspase-1, beta-gal luminescence, 24 h; inhibition, % at 10 µM; hit rate 0.39% among 330,000;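 active = inhibition of 50% or more; inactive = inhibition below 50%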;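 note: plate controls were induced DMSO wells for no effect and uninduced yeast grown without galactose for full effect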
# TIM10 inh = growth inhibitors of isogenic TIM10 control yeast, primary screen, counter-screen for tim10-1 yeast inhibitor project, luminescence, uHTS | S. cerevisiae TIM10 strain growth, BacTiter-Glo luminescence, 24 h | inhibition, % at 10 µM | hit rate 1.4% among 330,000 | AID 463195, 2010;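 active = inhibition of 40% or more at the single tested concentration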;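 note: wild-type TIM10 isogenic control strain grown at permissive 25 °C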
# NALP1 inh = NALP1 inflammasome inhibitors in reconstituted yeast, colorimetric, S. cerevisiae, triplicate retest | S. cerevisiae NALP1/ASC/caspase-1 growth, X-gal OD620, 72 h | AID 2071, 2009 | inhibition, % at 10 µM | hit rate 0.61% among 280,000; in the data active = inhibition mostly above about 24%, no sharp cut-off; inactive = mostly below about 32%
# tim23-1 inh = growth inhibitors of tim23-1 mutant yeast, primary screen, luminescence, uHTS | S. cerevisiae tim23-1 growth, BacTiter-Glo luminescence, 24 h | inhibition, % at 20 µM | hit rate 1.3% among 330,000 | AID 463212, 2010;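 active = growth inhibition of the mutant yeast at or above 50%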;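 note: temperature-sensitive mutant grown at 25 °C; plate controls were DMSO-treated mutant yeast for no effect and medium wells lacking yeast for full effect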
# NALP3 yeast conf = NALP3 inhibitors retested in yeast, confirmation, luminescence, single concentration. yeast expressing human NALP3. shares compounds with NLRP3 yeast inh. inhibition, % at 10 µM. hit rate 81% among 1,300; in the data active = inhibition above about 48%
# Casp1 ASC ctr = CASP1-PYCARD signaling inhibition in yeast, confirmatory test, counterassay for NLRP3 inhibitor program, one-dose; shares compounds with NLRP3 yeast inh; yeast expressing Caspase-1-ASC, luminescence counter screen; inhibition, % at 10 µM; hit rate 66% among 1,000
# NALP3 retest = NALP3 inhibitors in yeast, repeat test, confirmation, luminescence, single concentration, retest; inhibition, % at 10 µM; hit rate 53% among 1,000; shares compounds with NLRP3 yeast inh; yeast expressing human NALP3, luminescence read-out
# tim10-1 confirm = growth inhibitors of tim10-1 mutant yeast, confirmation, single concentration, luminescence, S. cerevisiae; shares compounds with tim10-1 inh; S. cerevisiae tim10-1 ts strain growth, BacTiter-Glo, 24 h; inhibition, % at 20 µM; hit rate 56% among 7,400;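 active = inhibition of yeast growth at or above a set limit in either of two repeat tests at 20 µM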;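 note: tim10-1 mutant grown at permissive 25 °C to find synthetic lethal compounds; 0% = DMSO yeast wells and 100% = medium wells without yeast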
# TIM10 conf = growth inhibitors of wild-type TIM10 yeast, confirmation, counter-screen for tim10-1 synthetic lethality project, single concentration, luminescence, S. cerevisiae. shares compounds with TIM10 inh. S. cerevisiae tim10 strain growth, BacTiter-Glo luminescence, 24 h. inhibition, % at 10 µM. hit rate 63% among 4,600. AID 463215, 2010;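 active = inhibition of yeast growth at or above a set limit in either of two replicates at 10 µM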;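 note: this counterscreen used the strain with wild-type TIM10; 0% = yeast with DMSO and 100% = medium wells lacking yeast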
# * hit, by the source's call; . = no result given. Shown are actives, neighbours in structure and some others; about 4.1% of the full set was active somewhere. Cut-off read from the data, not from the text of the source, unless noted: active = inhibition above about 50%; inactive = the rest.
SMILES,tim10-1 inh,NLRP3 yeast inh,TIM10 inh,NALP1 inh,tim23-1 inh,NALP3 yeast conf,Casp1 ASC ctr,NALP3 retest,TIM10 conf,others
N#Cc1c(-c2ccc(F)cc2)cc(-c2cccnc2)nc1N,15,2,-21,15,-17,.,.,.,.,
CC(C)OC(=O)CSc1nc2cccnc2n1C1CCCCC1,40,-4,10,19,14,.,.,.,.,tim10-1 confirm=15
CCc1ccc(-n2ccc(=O)c(C(=O)O)n2)cc1,-1,8,4,15,-2,.,.,.,.,
Cc1ccc(S(=O)(=O)Nc2ncc(C(F)(F)F)cc2Cl)cc1,1,-4,-8,16,19,.,.,.,.,
CC1=NNC(=O)/C1=C\c1cn(-c2ccccc2)nc1-c1cccs1,19,54*,88*,65*,19,74*,.,.,84*,
COCCCN(C(=O)c1cc2c(s1)CCCCC2)c1c(N)n(Cc2ccccc2)c(=O)[nH]c1=O,10,25,-3,.,13,.,.,.,.,
Cc1sc2ncnc(Oc3ccc(-n4ccnc4)cc3)c2c1C,52*,53*,69*,23,46,61*,69*,48,-5,tim10-1 confirm=53*
COc1cc(CNCCc2ccccc2)ccc1OCc1ccc(Cl)nc1,2,50*,55*,19,7,42,46,51*,-4,
Fc1ccc(CSc2nnc(-c3cnccn3)n2Cc2ccco2)cc1,30,-123,41*,7,42,-21,.,.,26,
O=C1/C(=C/c2ccccc2[N+](=O)[O-])COc2ccccc21,25,71*,79*,6,-37,62*,85*,74*,89*,
N#Cc1nc(COc2ccccc2)oc1N1CCCCCC1,18,52*,75*,-13,18,71*,50,37,4,
N#Cc1cc2c(nc1SCc1nc3ccccc3[nH]1)CCC2,42*,66*,73*,10,35,79*,.,.,67*,tim10-1 confirm=35*
O=CC1=C(c2ccccc2)Oc2ccccc2O1,22,68*,78*,52*,23,64*,75*,85*,79*,
O=C(CSCc1ccccc1Cl)Nc1ccc2c(c1)OCCO2,44*,24,48*,2,44,.,.,.,8,tim10-1 confirm=36*
CCc1ccccc1N(CC(=O)OC)S(C)(=O)=O,5,2,7,-3,4,.,.,.,.,
COc1cc(-c2nc3ccccn3c2/N=C/c2cc(OC)c(O)cc2Cl)ccc1O,29,-105,18,-11,29,-19,.,.,.,
CCOC(=O)c1ccc(NC(=O)c2nc[nH]c2C(=O)N[C@@H](C)C(=O)OC(C)(C)C)cc1,22,14,0,.,31,.,.,.,.,
CC(C)(C)C(=O)/C(=C\c1ccc([N+](=O)[O-])cc1)n1cncn1,36,74*,61*,55*,-57,65*,.,.,-22,
CN(CCO)c1cc(Sc2nc3ccccc3s2)c2nonc2c1[N+](=O)[O-],41*,62*,53*,-10,14,65*,.,.,26*,tim10-1 confirm=39*
O=C(Nc1cccc(F)c1)c1ccc2c(c1)OCCO2,27,67*,41*,12,45,70*,62*,60*,53*,
CN(C)/C=C1\C(=O)Oc2ccccc2C1=O,28,17,6,.,24,.,.,.,.,

# From PubChem
